Source: PubChem BioAssay (NCATS)
Where “and” joins values, the source holds several entries; their conditions need not be identical. Equal entries are not always repeated. Records with an inconclusive call do not appear. More than one record can exist for a structure, and the calls need not agree. Calls of active or inactive are those of the source. Unless noted, the call rests on the fitted dose curve; in most records, active means well fitted curve in the direction sought with a large enough effect; inconclusive means small, poorly fitted or top-dose-only effect, or another doubt; inactive means no such curve, though single readings can be large; an effect the other way counts as inactive or inconclusive.

What was measured:
[1] = molecular target: Endonuclease 4 (Escherichia coli (strain K12)) (UniProt P0A6C1); experiment: Counterscreen for APE1 Inhibitors: qHTS Validation Assay for Inhibitors of Endonuclease IV (AID 1708); further: on the % scale 0 is the no-effect control and ±100 the full control effect
In short: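 Cleavage of a quenched abasic-site DNA duplex (50 nM, 5'-TAMRA, 3'-BHQ-2) by 2 nM enzyme is followed as fluorescence increase. Compounds are preincubated with enzyme 15 min at room temperature before substrate addition.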

[2] = Quantitative high throughput screen for delayed death inhibitors of the malarial parasite plastid, 96 hour incubation (AID 488745); further: nearly all actives have a fitted effect of over 70% in size; further: potency means the concentration at half of the fitted maximal effect; on activity change, negative = inhibition: on the % scale 0 is the no-effect control and ±100 the full control effect
In short: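 P. falciparum carrying an integrated firefly luciferase reporter, grown in erythrocytes (2% hematocrit, 0.1% parasitemia final) in RPMI 1640/0.5% Albumax, was exposed to compound for 96 h (two generations) at 37 C, 5% CO2. Luminescence decrease indicated growth inhibition.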

[3] = Quantitative high throughput screen for delayed death inhibitors of the malarial parasite plastid, 48 hour incubation (AID 488752); further: nearly all actives have a fitted effect of over 65% in size; further: potency means the concentration at half of the fitted maximal effect; on activity change, negative = inhibition: on the % scale 0 is the no-effect control and ±100 the full control effect
In short: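 Erythrocytes infected with P. falciparum carrying an integrated firefly luciferase reporter (2% hematocrit, 0.1% parasitemia final) were exposed to compounds in RPMI 1640/0.5% Albumax for 48 h at 37 C, 5% CO2. Growth inhibition was scored as reduced luminescence.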

[4] = molecular target: M-phase phosphoprotein 8 (Homo sapiens) (UniProt Q99549); experiment: qHTS Validation Assay for Inhibitors for MPP8 Chromodomain Interactions with Methylated Histone Tails (AID 488949); further: nearly all actives have a fitted effect of over 55% in size; further: potency means the concentration at half of the fitted maximal effect;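 on activity change, negative = inhibition: AlphaScreen signal from MPP8 chromodomain bound to biotinylated H3K9me3 peptide; top concentration of the series differs between compounds; on the % scale 0 is the no-effect control and ±100 the full control effect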
In short: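 Disruption of the preformed MPP8–trimethyl-H3K9 peptide complex (both 50 nM, 30 min, RT) is measured after 30 min compound exposure, using AlphaScreen proximity beads; aurintricarboxylic acid titration serves as plate control.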

[5] = molecular target: Transient receptor potential cation channel subfamily V member 1 (Homo sapiens) (UniProt Q8NER1); experiment: HTS Assay for Compounds that Act as Enhancers of the Vanilloid Receptor 1 (AID 488979); further: 0% is about no effect
In short: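 TRPV1 cells loaded with Fluo-8 calcium dye; compound added and Ca2+ signal (ex 480/em 520 nm) followed 3 min, then capsaicin at EC20 added and read 2 more min to detect enhancement.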

[6] = molecular target: Thyrotropin receptor (Homo sapiens) (UniProt P16473); experiment: qHTS Assay for Antagonists of the Thyroid Stimulating Hormone Receptor (AID 488980); further: 0% is about no effect
In short: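 Cells expressing human TSHR (HEK293) are dispensed in HBSS/HEPES containing 70 uM RO 20-1724, compound is added, then TSH at EC80 (4 nM final). Antibody in lysis buffer follows, 30 minutes at room temperature before HTRF detection.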

[7] = molecular target: Thyrotropin-releasing hormone receptor (Homo sapiens) (UniProt P34981); experiment: qHTS for Small Molecule Agonists and Allosteric Enhancers of Human TRH Receptor: Validation Screen for Agonists (AID 493127;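 active means calcium activation more than 3 SD above the typical response in the agonist read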;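 further: intracellular calcium rise by fluo-8 fluorescence before TRH EC20 addition; 0% is about no effect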); conditions: TRH receptor agonist cell assay; at 2 µM; stronger effect = higher value
In short: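 TRHR-expressing cells were plated overnight in serum-containing medium, then loaded with fluo-8 calcium dye at room temperature for 30 min–1.5 h. After a 10 s baseline, compound was pin-transferred and calcium fluorescence (ex 480/em 530) read kinetically for agonist response.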

[8] = molecular target: Galactokinase (Homo sapiens) (UniProt P51570); experiment: qHTS Validation Assay for Inhibitors of Human Galactokinase (GALK) (AID 493189); further: 0% is about no effect
In short: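 Compounds were pin-transferred into ATP buffer, then GALK-galactose mix was added (final 5 nM enzyme, 100 uM galactose, 35 uM ATP). After 1 h at room temperature, remaining ATP was measured luminescently.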

[9] = molecular target: Rap guanine nucleotide exchange factor 3 (Homo sapiens) (UniProt O95398); experiment: Confirmatory qHTS for agonist of cAMP-regulated guanine nucleotide exchange factor 3 (EPAC1) (AID 1645881); further: nearly all actives have a fitted effect of over 75% in size; further: potency means the concentration at half of the fitted maximal effect;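 on activation: EPAC1 catalysed release of BODIPY-GDP from Rap1B seen as fluorescence loss; 100% = effect of cAMP agonist control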
[10] = molecular target: Rap guanine nucleotide exchange factor 4 (Homo sapiens) (UniProt Q8WZA2); experiment: Confirmatory qHTS for antagonist of cAMP-regulated guanine nucleotide exchange factor 4 (EPAC2) (AID 1645885); further: nearly all actives have a fitted effect of over 25% in size; further: potency means the concentration at half of the fitted maximal effect
[11] = Cellular Toxicity (caspase-3) Hek293 (AID 664);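 further: cells exposed to compound for 16 h at 37 °C before readout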
In short: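 HEK293 cells were exposed to compounds in complete medium for 16 hr at 37 °C, then caspase-3/7 activity was read by Caspase-Glo 3/7 luminescence after 20 min at room temperature. Data normalized to DMSO and 100 uM tamoxifen; AC50 from Hill fits.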

[12] = Cell Viability - LYMP2-001 (AID 921); further: nearly all actives have a fitted effect of over 70% in size; further: potency means the concentration at half of the fitted maximal effect
In short: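 qHTS, 1536-well; lymphoblastoid cells, 24 hr compound, 37 C; ATP by CellTiter-Glo, 30 min RT; luminescence; Hill-fit AC50.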

[13] = Cell Viability - LYMP2-004 (AID 966);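 further: plate controls were DMSO only for no effect and tetraoctylammonium bromide control for full effect; nearly all actives have a fitted effect of over 65% in size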
In short: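 Human lymphoblastoid cells (2500/well) in complete medium were treated with compounds for 24 hr at 37 C, then intracellular ATP was measured by CellTiter-Glo luminescence. AC50 values came from Hill-equation fits of concentration-response data.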

[14] = Cell Viability - LYMP2-014 (AID 983);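 further: plate controls were DMSO only for no effect and 92 µM tetraoctylammonium bromide for full effect; nearly all actives have a fitted effect of over 50% in size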
In short: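 Human lymphoblastoid cells (2500/well) were pre-incubated 5 hr at 37 C, then exposed to compounds in complete medium for 24 hr at 37 C. Intracellular ATP was read by CellTiter-Glo luminescence after 30 min at room temperature; AC50 from Hill fits.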

[15] = Cell Viability - LYMP2-022 (AID 987);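 further: 0% = DMSO alone and full effect = tetraoctylammonium bromide at 92 µM; nearly all actives have a fitted effect of over 55% in size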
In short: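 Human lymphoblastoid cells, 2500/well, preincubated 5 hr at 37 C, then exposed to compounds over a concentration range for 24 hr at 37 C in complete medium. Viability read as intracellular ATP by CellTiter-Glo luminescence after 30 min at room temperature; AC50 from Hill fits.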

[16] = molecular target: Peroxisome proliferator-activated receptor gamma (Homo sapiens) (UniProt P37231); experiment: qHTS assay for small molecule antagonists of peroxisome proliferator-activated receptor gamma signaling (AID 588537; active means well fitted inhibition curve with a large enough effect in the signal ratio, with a control signal flat, not every such curve was filed as active; the % refers to the signal ratio; further: potency means the concentration at half of the fitted maximal effect)
In short: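 Step one: plate 3000 HEK293 UAS-bla cells per well in medium with 1% stripped serum and hold 6-6.5 h at 37 C. Step two: add compound and 50 nM agonist for 16 h. Step three: CCF4 loading, fluorescence read.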

[17] = Cell Viability - LYMP1-003 - Assay at 24 hr (AID 963);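 further: plate controls were DMSO only for no effect and tetraoctylammonium bromide positive control for full effect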
In short: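 Human lymphoblastoid LYMP1-003 cells (2500/well) were rested 5 hr at 37 C, then exposed to compounds in complete medium for 24 hr at 37 C. Cellular ATP was quantified by CellTiter-Glo luminescence, and AC50 values came from Hill fits of concentration-response data.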

[18] = qHTS assay for small molecule activators of the human pregnane X receptor (PXR) signaling pathway (AID 720659; call rule not given here; further: 0% is about no effect)
[19] = qHTS assay for small molecule disruptors of the mitochondrial membrane potential - 1 hr assay (AID 651754; calls by dose curve; further: on the % scale 0 is the no-effect control and ±100 the full control effect; nearly all actives have a fitted effect of over 35% in size)
In short: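 HepG2 cells, attached overnight at 37C, were exposed to compound or DMSO vehicle for 1 hr at 37C, 5% CO2, then stained with Mito-MPS dye for 30 min. Red aggregate versus green monomer fluorescence reports membrane potential.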

7G8 = experiment: qHTS profiling for inhibitors of Plasmodium falciparum proliferation (AID 504749); further: nearly all actives have a fitted effect of over 60% in size; further: potency means the concentration at half of the fitted maximal effect; conditions: P. falciparum in erythrocytes, SYBR Green DNA, 72 h; series mostly up to 12.8 µM
In short: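 Readout was DNA-dye fluorescence from lysed cultures, ex 485/em 535 nm. Parasitized red cells had grown 72 h with compound; data scaled between 0.29 uM artemisinin and DMSO wells and corrected using vehicle-only plates.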

Rap guanine nucleotide exchange factor 4 (Homo sapiens), sequence (Q8WZA2 whole entry, looked up): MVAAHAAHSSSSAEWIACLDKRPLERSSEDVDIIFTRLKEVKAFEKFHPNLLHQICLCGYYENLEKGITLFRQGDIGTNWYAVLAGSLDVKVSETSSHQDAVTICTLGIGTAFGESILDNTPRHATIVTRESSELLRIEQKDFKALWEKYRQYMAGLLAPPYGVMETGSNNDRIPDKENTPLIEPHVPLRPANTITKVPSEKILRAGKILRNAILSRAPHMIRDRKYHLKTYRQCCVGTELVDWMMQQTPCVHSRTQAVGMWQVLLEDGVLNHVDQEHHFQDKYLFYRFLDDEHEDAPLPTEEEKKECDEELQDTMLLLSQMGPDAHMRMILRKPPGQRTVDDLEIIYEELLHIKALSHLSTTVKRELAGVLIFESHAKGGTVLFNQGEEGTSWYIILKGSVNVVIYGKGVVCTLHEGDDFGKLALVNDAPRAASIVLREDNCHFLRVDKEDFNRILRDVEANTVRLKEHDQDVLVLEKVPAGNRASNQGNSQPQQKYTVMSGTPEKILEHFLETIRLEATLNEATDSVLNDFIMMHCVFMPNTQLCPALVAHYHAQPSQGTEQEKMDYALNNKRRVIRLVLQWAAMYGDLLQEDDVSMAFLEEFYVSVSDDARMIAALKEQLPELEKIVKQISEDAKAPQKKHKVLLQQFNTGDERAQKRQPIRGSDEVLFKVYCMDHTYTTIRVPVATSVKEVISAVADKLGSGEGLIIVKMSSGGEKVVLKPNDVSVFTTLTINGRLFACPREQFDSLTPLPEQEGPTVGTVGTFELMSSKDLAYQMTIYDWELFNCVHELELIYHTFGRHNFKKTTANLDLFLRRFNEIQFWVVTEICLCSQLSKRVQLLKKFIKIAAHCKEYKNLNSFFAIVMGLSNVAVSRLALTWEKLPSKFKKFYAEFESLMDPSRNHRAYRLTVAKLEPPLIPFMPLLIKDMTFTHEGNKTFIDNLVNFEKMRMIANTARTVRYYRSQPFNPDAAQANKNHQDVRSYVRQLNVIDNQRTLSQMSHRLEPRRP
M-phase phosphoprotein 8 (Homo sapiens), sequence (Q99549 whole entry, looked up): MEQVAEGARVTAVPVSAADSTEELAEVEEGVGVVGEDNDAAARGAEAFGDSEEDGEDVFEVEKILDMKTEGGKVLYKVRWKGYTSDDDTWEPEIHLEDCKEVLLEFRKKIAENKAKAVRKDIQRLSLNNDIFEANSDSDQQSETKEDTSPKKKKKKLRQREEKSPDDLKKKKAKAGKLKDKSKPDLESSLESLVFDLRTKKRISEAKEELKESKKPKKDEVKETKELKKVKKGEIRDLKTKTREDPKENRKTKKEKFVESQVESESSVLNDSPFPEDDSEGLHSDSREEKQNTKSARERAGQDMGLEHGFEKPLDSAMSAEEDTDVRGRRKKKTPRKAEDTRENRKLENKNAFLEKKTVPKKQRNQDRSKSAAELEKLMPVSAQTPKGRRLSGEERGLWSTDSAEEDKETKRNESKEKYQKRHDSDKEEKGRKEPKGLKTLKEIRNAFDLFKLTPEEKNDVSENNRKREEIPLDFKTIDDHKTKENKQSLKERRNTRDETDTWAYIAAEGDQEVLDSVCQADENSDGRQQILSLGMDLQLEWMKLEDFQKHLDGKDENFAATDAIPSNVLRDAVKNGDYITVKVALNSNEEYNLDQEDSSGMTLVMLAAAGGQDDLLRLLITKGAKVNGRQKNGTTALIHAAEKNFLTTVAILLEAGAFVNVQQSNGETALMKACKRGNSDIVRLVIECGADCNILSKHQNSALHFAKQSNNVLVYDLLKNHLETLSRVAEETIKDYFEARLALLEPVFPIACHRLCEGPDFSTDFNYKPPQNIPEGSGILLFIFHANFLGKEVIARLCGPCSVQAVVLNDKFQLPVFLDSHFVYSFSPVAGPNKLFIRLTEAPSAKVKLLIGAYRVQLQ
Thyrotropin receptor (Homo sapiens), sequence (P16473 whole entry, looked up): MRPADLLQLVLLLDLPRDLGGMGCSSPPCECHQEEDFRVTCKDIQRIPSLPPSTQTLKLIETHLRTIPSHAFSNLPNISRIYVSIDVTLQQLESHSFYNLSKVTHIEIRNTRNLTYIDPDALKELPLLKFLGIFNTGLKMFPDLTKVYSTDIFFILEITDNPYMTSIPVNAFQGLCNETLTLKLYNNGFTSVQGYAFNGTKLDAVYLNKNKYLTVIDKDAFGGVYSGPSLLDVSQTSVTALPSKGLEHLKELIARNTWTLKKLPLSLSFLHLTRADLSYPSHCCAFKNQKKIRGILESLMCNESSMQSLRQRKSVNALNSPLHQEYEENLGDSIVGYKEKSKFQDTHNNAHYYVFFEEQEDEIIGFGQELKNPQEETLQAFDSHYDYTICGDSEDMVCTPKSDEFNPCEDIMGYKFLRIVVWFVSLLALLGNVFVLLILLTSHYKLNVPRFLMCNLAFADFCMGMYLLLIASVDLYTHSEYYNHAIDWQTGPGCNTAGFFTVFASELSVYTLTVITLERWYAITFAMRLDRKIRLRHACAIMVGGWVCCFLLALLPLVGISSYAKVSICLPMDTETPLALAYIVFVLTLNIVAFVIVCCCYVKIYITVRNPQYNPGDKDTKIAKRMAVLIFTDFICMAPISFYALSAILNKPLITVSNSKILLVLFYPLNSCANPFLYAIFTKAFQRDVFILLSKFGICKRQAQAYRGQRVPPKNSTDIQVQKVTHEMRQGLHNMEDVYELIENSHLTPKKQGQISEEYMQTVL
Peroxisome proliferator-activated receptor gamma (Homo sapiens), sequence (P37231 whole entry, looked up): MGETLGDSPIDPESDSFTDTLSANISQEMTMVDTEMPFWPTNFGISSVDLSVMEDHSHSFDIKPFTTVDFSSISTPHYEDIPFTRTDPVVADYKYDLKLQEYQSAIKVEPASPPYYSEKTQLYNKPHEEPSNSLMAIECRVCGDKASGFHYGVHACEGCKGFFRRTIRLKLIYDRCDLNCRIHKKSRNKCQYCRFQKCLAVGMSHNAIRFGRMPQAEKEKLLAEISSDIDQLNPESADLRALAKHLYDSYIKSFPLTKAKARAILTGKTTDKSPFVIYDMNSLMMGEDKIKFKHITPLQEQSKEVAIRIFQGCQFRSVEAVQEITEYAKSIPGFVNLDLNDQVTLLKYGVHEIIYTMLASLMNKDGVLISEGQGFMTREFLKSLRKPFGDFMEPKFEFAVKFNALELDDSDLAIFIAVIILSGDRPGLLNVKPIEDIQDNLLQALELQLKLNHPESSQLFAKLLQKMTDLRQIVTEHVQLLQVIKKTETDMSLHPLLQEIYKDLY
Transient receptor potential cation channel subfamily V member 1 (Homo sapiens), sequence (Q8NER1 whole entry, looked up): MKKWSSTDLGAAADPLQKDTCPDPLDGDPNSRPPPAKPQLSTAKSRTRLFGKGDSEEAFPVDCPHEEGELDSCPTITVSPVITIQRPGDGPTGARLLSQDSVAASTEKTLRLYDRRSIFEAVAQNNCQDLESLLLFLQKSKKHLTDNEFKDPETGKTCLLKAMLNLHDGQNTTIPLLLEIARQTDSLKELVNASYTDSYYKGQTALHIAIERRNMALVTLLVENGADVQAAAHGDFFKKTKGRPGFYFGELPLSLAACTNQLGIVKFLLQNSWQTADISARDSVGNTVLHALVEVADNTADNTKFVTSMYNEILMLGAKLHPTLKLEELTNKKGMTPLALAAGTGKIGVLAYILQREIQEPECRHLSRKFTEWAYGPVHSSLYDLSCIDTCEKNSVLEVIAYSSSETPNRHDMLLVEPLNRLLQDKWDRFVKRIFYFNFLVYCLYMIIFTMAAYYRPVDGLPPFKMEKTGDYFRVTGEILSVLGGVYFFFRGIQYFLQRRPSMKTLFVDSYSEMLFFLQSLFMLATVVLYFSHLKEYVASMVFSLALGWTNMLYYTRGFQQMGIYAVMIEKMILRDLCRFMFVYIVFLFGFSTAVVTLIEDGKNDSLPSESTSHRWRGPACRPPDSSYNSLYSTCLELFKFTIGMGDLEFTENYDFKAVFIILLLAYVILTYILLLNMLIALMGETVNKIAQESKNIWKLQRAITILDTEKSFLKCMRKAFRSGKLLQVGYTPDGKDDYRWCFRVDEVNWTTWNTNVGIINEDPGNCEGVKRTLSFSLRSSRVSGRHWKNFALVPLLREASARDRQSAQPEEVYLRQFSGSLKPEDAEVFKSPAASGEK
Rap guanine nucleotide exchange factor 3 (Homo sapiens), sequence (O95398 whole entry, looked up): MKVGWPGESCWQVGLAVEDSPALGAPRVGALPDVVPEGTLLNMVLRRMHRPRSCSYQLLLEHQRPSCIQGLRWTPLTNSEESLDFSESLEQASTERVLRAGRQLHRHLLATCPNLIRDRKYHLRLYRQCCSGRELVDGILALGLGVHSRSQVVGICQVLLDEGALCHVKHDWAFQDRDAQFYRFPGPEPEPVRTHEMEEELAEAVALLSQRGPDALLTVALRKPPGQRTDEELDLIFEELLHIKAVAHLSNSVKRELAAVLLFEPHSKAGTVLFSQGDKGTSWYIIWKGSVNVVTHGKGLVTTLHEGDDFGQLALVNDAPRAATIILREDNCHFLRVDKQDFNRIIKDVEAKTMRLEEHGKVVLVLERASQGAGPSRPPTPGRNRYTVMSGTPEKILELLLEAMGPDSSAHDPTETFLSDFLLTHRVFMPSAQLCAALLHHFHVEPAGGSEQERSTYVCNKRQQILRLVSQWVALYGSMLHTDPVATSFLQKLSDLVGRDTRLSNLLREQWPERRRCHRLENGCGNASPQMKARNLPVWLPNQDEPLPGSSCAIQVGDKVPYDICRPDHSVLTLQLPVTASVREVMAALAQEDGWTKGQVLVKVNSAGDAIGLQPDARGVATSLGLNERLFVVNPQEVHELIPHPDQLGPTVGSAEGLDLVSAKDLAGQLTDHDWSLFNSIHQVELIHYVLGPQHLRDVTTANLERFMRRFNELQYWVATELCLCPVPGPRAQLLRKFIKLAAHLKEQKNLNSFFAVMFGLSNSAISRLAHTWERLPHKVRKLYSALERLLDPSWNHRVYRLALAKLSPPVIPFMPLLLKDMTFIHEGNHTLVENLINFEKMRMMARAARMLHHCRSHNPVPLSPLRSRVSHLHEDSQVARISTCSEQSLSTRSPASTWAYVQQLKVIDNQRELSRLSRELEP

CCCN1CCc2cc(O)cc3c2C1Cc1ccc(O)c(O)c1-3 (stereo not given)
active: Potency [2] 3.29 µM | Potency [3] 8.28 µM | Potency [4] 31.6 µM
inactive: Potency [1] | outcome [5] | outcome [6] | activation [7] 0.375% | outcome [8]

CCc1c(C(=O)OC)ncc2[nH]c3cc(OC)c(OC)cc3c12
inactive: Potency [2] | Potency [3] | Potency [4] | outcome [5] | outcome [6] | activation [7] 0.312% | outcome [8]

C[C@]12CC[C@H](O)CC1=CCC1C2CC[C@]2(C)C(=O)CC[C@@H]12 (stereo not given in full)
inactive: Potency [1] | Potency [2] | Potency [3] | Potency [4] | outcome [5] | outcome [6] | activation [7] 0.438% | outcome [8]

O=C1C=CC(=O)c2c(O)cccc21
inactive: Potency [9] | Potency [10]

CC1=NCCc2c1[nH]c1cc(O)ccc21
inactive: Potency [10]
active: Potency [9] 63 µM and 28.1 µM and 48.4 µM

O=C1c2ccccc2-c2cccc3cccc1c23
inactive: Potency [9] | Potency [10]

ClC(Cl)=C(c1ccc(Cl)cc1)c1ccc(Cl)cc1
inactive: outcome [11] | Potency [12] | Potency [13] | Potency [14] | Potency [15] | Potency [16]

CCCN1CCc2cccc3c2C1Cc1ccc(O)c(O)c1-3 (stereo not given)
active: Potency [2] 2.94 µM | Potency [3] 1.85 µM | Potency [4] 20 µM
inactive: Potency [1] | outcome [5] | outcome [6] | activation [7] 1.44% | outcome [8]

CCNc1nc(Cl)nc(NC(C)C)n1
inactive: Potency [17] | Potency [13] | Potency [15] | Potency [16]

C=CCc1ccc2c(c1)OCO2
inactive: Potency [12] | Potency [17] | Potency [13] | Potency [14] | Potency [15] | outcome [18]

O=C(OC1CCN(CCCl)CC1)C(c1ccccc1)c1ccccc1
inactive: Potency [4] | outcome [5] | outcome [6] | activation [7] -9.25% | outcome [8] | Potency [9] | activity change, negative = inhibition [10] -6.11% [at 12.7 µM]

O=C(O)COc1ccc(Cl)cc1Cl
inactive: outcome [11] | Potency [12] | Potency [17] | Potency [13] | Potency [14] | Potency [15] | Potency [19] | outcome [18]

CNC(=O)O/N=C/C(C)(C)SC
inactive: outcome [11] | Potency [13] | Potency [14] | Potency [19]
inactive and 39.8 µM (active): Potency [16]

COc1cc2c(cc1-c1cc3cc4ccoc4cc3oc1=O)OCO2
active: Potency [10] 0.987 µM
inactive: Potency [9]

C=CCc1ccc(OC)cc1
inactive: Potency [12] | Potency [15] | Potency [16] | outcome [18]

CC(C)[C@@]1(NC(=O)[C@@H]2C[C@@H]3c4cccc5[nH]cc(c45)C[C@H]3N(C)C2)O[C@@]2(O)C3CCCN3C(=O)[C@H](Cc3ccccc3)N2C1=O (stereo not given in full)
inactive: Potency [1] | outcome [5] | outcome [6] | activation [7] 0.125% | outcome [8]
active: Potency [2] 1.47 µM | Potency [3] 1.65 µM

C[N+]1([O-])[C@@H]2CC(OC(=O)[C@@H](CO)c3ccccc3)C[C@@H]1[C@H]1O[C@H]12 (stereo not given in full)
inactive: Potency (7G8)

C/C=C/c1ccc2c(c1)OCO2
inactive: outcome [11] | Potency [12] | Potency [13] | Potency [15] | outcome [18]

ClC1=C(Cl)C2(Cl)C3C(Cl)C=CC3C1(Cl)C2(Cl)Cl (stereo not given)
inactive: Potency [14] | Potency [16] | Potency [19] | outcome [18]

CCc1cccc(CC)c1N(COC)C(=O)CCl
inactive: outcome [11] | Potency [17] | Potency [19]

C[C@H]1CN(C2CCC(C#N)(c3ccc(F)cc3)CC2)CC[C@@]1(C(=O)O)c1ccccc1 (stereo not given in full)
inactive: Potency (7G8)

CC(=O)O[C@H]1CC[C@@]2(C)C(=CC[C@@H]3[C@H]2CC[C@]2(C)C(=O)CC[C@H]32)C1
inactive: Potency (7G8)

C[C@H](N)[C@@H](O)c1ccccc1
inactive: Potency (7G8)

COc1ccc2c(c1OC)CN1CCc3cc4c(cc3[C@H]1C2)OCO4
active: Potency (7G8) 3.55 µM

ClC1=C(Cl)C2(Cl)C3C4C=CC(C4)C3C1(Cl)C2(Cl)Cl (stereo not given)
active: Potency [12] 39.8 µM
inactive: Potency [16] | Potency [19]

C#CCN(C)[C@@H](C)Cc1ccccc1
inactive: Potency (7G8)

CCOCN(C(=O)CCl)c1c(C)cccc1CC
inactive: outcome [11] | Potency [17] | Potency [19]
